# Measurements reported in PubChem BioAssay (EPA / NIEHS).
# Active and inactive are the calls of the source. How the source made its calls: active means hit-call score of the fitted dose curve at least 0.9, where 1 is the maximum; inactive means score below 0.9.
# Read-out: Peroxisomal acyl-coenzyme A oxidase 1 (ACOX1) gene, ACOX1 (gene 51)
# Experiment: LTEA_HepaRG_ACOX1: Life Technologies and Expression Analysis (LTEA) Assay for Peroxisomal acyl-coenzyme A oxidase 1 (ACOX1) gene using HepaRG (AID 2283467)
# Settings: mRNA level, 48 h; actives raise or lower the signal
# Method in brief: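 Differentiated human HepaRG cells were exposed in duplicate for 48 h in serum-free induction medium to eight half-log concentrations up to 100 uM in 0.5% DMSO. ACOX1 mRNA was then quantified by TaqMan qRT-PCR, normalized to ACTB, GAPDH and POLR2A.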
SMILES,outcome,AC50
COP(=O)(NC(C)=O)SC (stereo not given),inactive,
CSc1nc(NC(C)C)nc(NC(C)C)n1,inactive,
COP(=O)(OC)OC(Br)C(Cl)(Cl)Br (stereo not given),inactive,
CC(=NC#N)N(C)Cc1ccc(Cl)nc1,inactive,
CN1COCN(Cc2cnc(Cl)s2)C1=N[N+](=O)[O-],inactive,
COc1ccc(C(=CC(=O)N2CCOCC2)c2ccc(Cl)cc2)cc1OC,inactive,
CNC(=O)ON=C(C)SC,inactive,
CCOP(=S)(OCC)SCCSCC,inactive,
COP(=O)(OC)C(O)C(Cl)(Cl)Cl (stereo not given),inactive,
CCOP(=O)(OCC)Oc1cc(C)nc(C(C)C)n1,inactive,
CCC(CC)Nc1c([N+](=O)[O-])cc(C)c(C)c1[N+](=O)[O-],inactive,
CCOP(=S)(OCC)Oc1ccc([N+](=O)[O-])cc1,inactive,
CC(C1CC1)C(O)(Cn1cncn1)c1ccc(Cl)cc1 (stereo not given),inactive,
CNC(=O)ON=C(SC)C(=O)N(C)C,inactive,
CNC(=O)Oc1cccc2c1OC(C)(C)O2,inactive,
CCc1cnc(C2=NC(C)(C(C)C)C(=O)N2)c(C(=O)O)c1 (stereo not given),inactive,
Cc1cc(C2CC2)nc(Nc2ccccc2)n1,inactive,
CCCSP(=O)(OCC)SCCC,inactive,

SMILES,outcome,AC50
COc1cc(OC)nc(Sc2cccc(Cl)c2C(=O)O)n1,inactive,
CC1(C(=O)Nc2ccc(O)c(Cl)c2Cl)CCCCC1,inactive,
CSc1nnc(C(C)(C)C)c(=O)n1N,inactive,
CCC(=O)Nc1ccc(Cl)c(Cl)c1,inactive,
CCOP(=O)(NC(C)C)Oc1ccc(SC)c(C)c1 (stereo not given),inactive,
CC1=NNC(=O)N(/N=C/c2cccnc2)C1,inactive,
CSC1=N[C@@](C)(c2ccccc2)C(=O)N1Nc1ccccc1,,27.3 µM (active)
CC(Oc1cccc(Cl)c1)C(=O)O (stereo not given),inactive,
CCCCOC(=O)c1ccccc1C(=O)O,inactive,
CON=C(C(=O)OC)c1ccccc1CON=C(C)c1cccc(C(F)(F)F)c1,inactive,
C#CC(C)(C)NC(=O)c1cc(Cl)cc(Cl)c1,inactive,
CC[C@H](C)[C@H]1O[C@]2(C=C[C@@H]1C)C[C@@H]1C[C@@H](C/C=C(\C)[C@@H](O[C@H]3C[C@H](OC)[C@@H](O[C@H]4C[C@H](OC)[C@@H](NC)[C@H](C)O4)[C@H](C)O3)[C@@H](C)/C=C/C=C3\CO[C@@H]4[C@H](O)C(C)=C[C@@H](C(=O)O1)[C@]34O)O2,,13 µM (active)
Nc1c(Cl)cc([N+](=O)[O-])cc1Cl,,22.8 µM (active)
CC(C)N(C(=O)SCC(Cl)=C(Cl)Cl)C(C)C,inactive,
Cc1nn(-c2cc(NS(C)(=O)=O)c(Cl)cc2Cl)c(=O)n1C(F)F,inactive,
C[Si](Cn1cncn1)(c1ccc(F)cc1)c1ccc(F)cc1,,40.9 µM (active)
CNc1cnn(-c2cccc(C(F)(F)F)c2)c(=O)c1Cl,inactive,
C#CCC1=C(C)C(OC(=O)C2C(C=C(C)C)C2(C)C)CC1=O (stereo not given),inactive,

# Read-out: Alkaline Phosphatase, Placental (ALPP) gene, ALPP (gene 250)
# Experiment: LTEA_HepaRG_ALPP: Life Technologies and Expression Analysis (LTEA) Assay for Alkaline Phosphatase, Placental (ALPP) gene using HepaRG (AID 2283468)
# Settings: mRNA level, 48 h; actives raise or lower the signal
# Method in brief: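 HepaRG, 48 h plating then 48 h dosing, serum-free induction medium, 0.5% DMSO. 8 conc, half-log, max 100 uM, duplicates. Endpoint: ALPP transcript by qRT-PCR, housekeeping-normalized; gain or loss fitted vs DMSO.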
SMILES,outcome,AC50
COP(=O)(NC(C)=O)SC (stereo not given),inactive,
COP(=O)(OC)OC(Br)C(Cl)(Cl)Br (stereo not given),inactive,
CC(=NC#N)N(C)Cc1ccc(Cl)nc1,inactive,
CN1COCN(Cc2cnc(Cl)s2)C1=N[N+](=O)[O-],inactive,
COc1ccc(C(=CC(=O)N2CCOCC2)c2ccc(Cl)cc2)cc1OC,inactive,
CNC(=O)ON=C(C)SC,inactive,
CCOP(=S)(OCC)SCCSCC,inactive,
COP(=O)(OC)C(O)C(Cl)(Cl)Cl (stereo not given),,0.0572 µM (active)
CCOP(=O)(OCC)Oc1cc(C)nc(C(C)C)n1,inactive,
CCC(CC)Nc1c([N+](=O)[O-])cc(C)c(C)c1[N+](=O)[O-],inactive,
CCOP(=S)(OCC)Oc1ccc([N+](=O)[O-])cc1,inactive,
CNC(=O)ON=C(SC)C(=O)N(C)C,inactive,
CNC(=O)Oc1cccc2c1OC(C)(C)O2,inactive,
CCc1cnc(C2=NC(C)(C(C)C)C(=O)N2)c(C(=O)O)c1 (stereo not given),inactive,
Cc1cc(C2CC2)nc(Nc2ccccc2)n1,inactive,
CCCSP(=O)(OCC)SCCC,inactive,
COc1cc(OC)nc(Sc2cccc(Cl)c2C(=O)O)n1,inactive,

SMILES,outcome,AC50
CC1(C(=O)Nc2ccc(O)c(Cl)c2Cl)CCCCC1,inactive,
CSc1nnc(C(C)(C)C)c(=O)n1N,inactive,
CCC(=O)Nc1ccc(Cl)c(Cl)c1,,50 µM (active)
CCOP(=O)(NC(C)C)Oc1ccc(SC)c(C)c1 (stereo not given),inactive,
CC1=NNC(=O)N(/N=C/c2cccnc2)C1,inactive,
CSC1=N[C@@](C)(c2ccccc2)C(=O)N1Nc1ccccc1,,13.3 µM (active)
CC(Oc1cccc(Cl)c1)C(=O)O (stereo not given),inactive,
CCCCOC(=O)c1ccccc1C(=O)O,inactive,
CON=C(C(=O)OC)c1ccccc1CON=C(C)c1cccc(C(F)(F)F)c1,inactive,
C#CC(C)(C)NC(=O)c1cc(Cl)cc(Cl)c1,,17.3 µM (active)
CC[C@H](C)[C@H]1O[C@]2(C=C[C@@H]1C)C[C@@H]1C[C@@H](C/C=C(\C)[C@@H](O[C@H]3C[C@H](OC)[C@@H](O[C@H]4C[C@H](OC)[C@@H](NC)[C@H](C)O4)[C@H](C)O3)[C@@H](C)/C=C/C=C3\CO[C@@H]4[C@H](O)C(C)=C[C@@H](C(=O)O1)[C@]34O)O2,,11.9 µM (active)
Nc1c(Cl)cc([N+](=O)[O-])cc1Cl,,50 µM (active)
CC(C)N(C(=O)SCC(Cl)=C(Cl)Cl)C(C)C,inactive,
Cc1nn(-c2cc(NS(C)(=O)=O)c(Cl)cc2Cl)c(=O)n1C(F)F,inactive,
C[Si](Cn1cncn1)(c1ccc(F)cc1)c1ccc(F)cc1,,50 µM (active)
CNc1cnn(-c2cccc(C(F)(F)F)c2)c(=O)c1Cl,inactive,
C#CCC1=C(C)C(OC(=O)C2C(C=C(C)C)C2(C)C)CC1=O (stereo not given),inactive,
